Experimental data as given in PubChem BioAssay (EPA / NIEHS).
Several values for one entry are separate records, joined by “and”; a condition that tells them apart may be missing. Identical values can stand only once. Results filed as inconclusive are left out. A structure can be active in one record and inactive in another. Activity calls are given as the source filed them. The calls were made as follows, unless noted: active = hit-call score of the fitted dose curve at least 0.9, where 1 is the maximum; inactive = score below 0.9.

What was measured:
[1] = target: Nuclear respiratory factor 1 (Homo sapiens) (UniProt Q16656); test: ATG_NRF1_CIS: Attagene CIS-FACTORIAL HepG2 Assay for human Nuclear Respiratory Factor 1 (NRF1) Orphan Gene (AID 2282987); details: HepG2 NRF1 cis-element reporter, Attagene multiplex; actives raise or lower the signal
Summary of the method: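 Transcriptional reporter readout, one component of a 52-endpoint multiplexed HepG2 panel. Exposure 24 h; mRNA detected via RT-PCR and fluorescent capillary electrophoresis; fitting in both directions against DMSO.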

[2] = ATG_NFI_CIS: Attagene CIS-FACTORIAL HepG2 Assay for human Nuclear Factor I (NFI) (AID 2282989); details: HepG2 cis-regulatory reporter, NFI response element transcription; actives raise or lower the signal
Summary of the method: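 Endogenous TF activity in HepG2 cells transiently transfected with cis-element-driven multiplexed reporter units, read 24 h after dosing. Reporter mRNA quantified by RT-PCR, 6-FAM labelling, HpaI digestion and capillary electrophoresis; bidirectional fit versus DMSO.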

[3] = target: Myc proto-oncogene protein (Homo sapiens) (UniProt P01106); test: ATG_Myc_CIS: Attagene CIS-FACTORIAL HepG2 Assay for human Myelocytomatosis (Myc) Proto-Oncogene Transcription Factor (AID 2282990); details: HepG2, Attagene cis-reporter transcription factor activity; actives raise or lower the signal
Summary of the method: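 Cells of the HepG2 human liver line bear multiple cis-driven reporter transcription units. Reporter mRNA after 24 h exposure is reverse-transcribed, amplified, labelled and resolved by capillary electrophoresis, with gain- or loss-of-signal fitting relative to DMSO.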

[4] = ATG_NF_kB_CIS: Attagene CIS-FACTORIAL HepG2 Assay for human Nuclear Factor Kappa B (NF-kB) (AID 2282991); details: HepG2 Attagene cis-factorial NF-kB reporter mRNA; actives raise or lower the signal
Summary of the method: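 HepG2, transient multi-reporter transfection, cis promoter elements (endogenous TFs). 24 h exposure. Total RNA → RT → PCR → 6-FAM label → HpaI → CE. Gain/loss vs DMSO.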

[5] = ATG_NRF2_ARE_CIS: Attagene CIS-FACTORIAL HepG2 Assay for human Nuclear Factor Erythroid 2 Related Factor 2 (NFR2) response to Antioxidant Response Elements (ARE) (AID 2282992); details: HepG2 Attagene ARE/NRF2 reporter, transcription factor activity; actives raise or lower the signal
Summary of the method: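 Endogenous transcription factor activity read out as reporter transcript levels (RT-PCR plus capillary electrophoresis, fluorescence) in transiently transfected HepG2 cells. Measured at 24 h after dosing; gain or loss of signal fitted versus DMSO.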

[6] = ATG_Oct_MLP_CIS: Attagene CIS-FACTORIAL HepG2 Assay for human Octamer-Binding Transcription Factor (Oct) (AID 2282993); details: HepG2 Attagene cis-factorial Oct reporter, mRNA; actives raise or lower the signal
Summary of the method: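 HepG2 cells transiently transfected with cis-element-driven reporter transcription units (endogenous TF activity); 24 h compound exposure. Reporter mRNA quantified by RT-PCR, 6-FAM labelling, HpaI digestion and capillary electrophoresis; bidirectional fit versus DMSO baseline.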

[7] = target: Cellular tumor antigen p53 (Homo sapiens) (UniProt P04637); test: ATG_p53_CIS: Attagene CIS-FACTORIAL HepG2 Assay for human p53 Transcription Factor (AID 2282994); details: HepG2 p53 cis-element reporter, Attagene mRNA; actives raise or lower the signal
Summary of the method: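 Endogenous p53 activity read in transiently transfected HepG2 from a cis-element-driven reporter transcript after 24 h exposure. RNA reverse-transcribed, PCR-amplified, fluorescently labelled and sized by capillary electrophoresis; gain or loss fitted against DMSO baseline.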

[8] = BSK_3C_TissueFactor: BioMAP Diversity Plus: 3C Assay for Tissue Factor Biomarker Activity (AID 2282997); details: BioMAP 3C HUVEC, tissue factor biomarker readout; actives raise or lower the signal
Summary of the method: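 In this endothelial system, HUVEC are treated for 24 h and Tissue Factor is assessed by ELISA, normalised to DMSO.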

[9] = BSK_3C_uPAR: BioMAP Diversity Plus: 3C Assay for Urokinase-type plasminogen activator receptor (uPAR) Biomarker Activity (AID 2282998); details: BioMAP 3C HUVEC, uPAR biomarker ELISA; actives raise or lower the signal
Summary of the method: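 Primary human umbilical vein endothelial cells, 3C system; surface uPAR measured by ELISA 24 h after dosing. Cytotoxicity via SRB total protein in parallel cultures; bidirectional fit against DMSO.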

[10] = BSK_3C_VCAM1: BioMAP Diversity Plus: 3C Assay for Vascular cell adhesion molecule 1 (VCAM1) Biomarker Activity (AID 2282999); details: BioMAP 3C HUVEC, VCAM1 ELISA, cytokine-stimulated; actives raise or lower the signal
Summary of the method: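 Activity fitted in both directions relative to DMSO, with ELISA measurement of the surface marker on primary HUVEC (3C) at 24 h post-treatment; parallel SRB staining (0.1% SRB, TCA-fixed, 560 nm) flagged overt cytotoxicity.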

[11] = BSK_4H_Eotaxin3: BioMAP Diversity Plus: 4H Assay for Eotaxin 3 Biomarker Activity (AID 2283000); details: primary human endothelial cells (HUVEC); actives raise or lower the signal
Summary of the method: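 ELISA quantitation of CCL26 (Eotaxin-3) protein from chemically dosed human vascular endothelial cells at 24 h; increases and decreases both scored relative to DMSO-treated baseline.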

[12] = target: human Peroxisome Proliferator-activated Receptor alpha (PPARa), PPARA (gene 5465) (UniProt Q07869); test: ATG_PPARa_TRANS: Attagene TRANS-FACTORIAL HepG2 Assay for human Peroxisome Proliferator-activated Receptor alpha (PPARa) (AID 2283001; active = hit-call score of the fitted dose curve at least 0.9, where 1 is the maximum;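 as to AC50: potency for gain of reporter signal over DMSO so agonist or activator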)
Summary of the method: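 Transfected HepG2 cells treated with test chemical for 24 h. RNA isolated, reverse-transcribed with oligo(dT), PCR-amplified, FAM-labelled and HpaI-digested. Fragments sized by capillary electrophoresis; gain-of-signal fit relative to DMSO.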

[13] = target: human Peroxisome Proliferator-activated Receptor delta (PPARd), PPARD (gene 5467) (UniProt Q03181); test: ATG_PPARd_TRANS: Attagene TRANS-FACTORIAL HepG2 Assay for human Peroxisome Proliferator-activated Receptor delta (PPARd) (AID 2283002; active = hit-call score of the fitted dose curve at least 0.9, where 1 is the maximum)
Summary of the method: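 Cell-based TRANS reporter: HepG2, transient MRTU transfection, 24 h exposure. Readout = reporter mRNA (RT-PCR/CE, 6-FAM). Gain-of-signal fit vs DMSO control.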

[14] = read-out: Intercellular Adhesion Molecule 1 (ICAM1), ICAM1 (gene 3383); test: BSK_3C_ICAM1: BioMAP Diversity Plus: 3C Assay for Intercellular Adhesion Molecule 1 (ICAM1) Biomarker Activity (AID 2283003); details: primary human endothelial cells (HUVEC); actives raise or lower the signal
Summary of the method: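 Using DMSO as baseline, bidirectional curve fitting was applied to ICAM-1 ELISA signals from HUVEC in the 3C system, measured 24 h after compound addition.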

[15] = BSK_3C_Proliferation: Cell Proliferation Assessment in the BioMAP Diversity Plus: 3C Assay (AID 2283006); details: primary human endothelial cells (HUVEC);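 as to AC50: potency may reflect either rise or fall in cell number versus DMSO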
Summary of the method: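 Measured here: sulforhodamine B (0.1%) staining of TCA-fixed sub-confluent umbilical vein endothelial cultures 48 h post-dosing, absorbance 560 nm. DMSO served as negative control and baseline; both signal gain and loss were modelled.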

[16] = target: Peroxisome proliferator-activated receptor gamma (Homo sapiens) (UniProt P37231); test: ATG_PPARg_TRANS: Attagene TRANS-FACTORIAL HepG2 Assay for human Peroxisome Proliferator-activated Receptor-gamma (PPARg) (AID 2283007; active = hit-call score of the fitted dose curve at least 0.9, where 1 is the maximum)
Summary of the method: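 Multiplexed reporter transcription units in HepG2, 24 h dosing, reporter transcripts quantified by fluorescent RT-PCR and capillary electrophoresis. Increase over DMSO scored.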

[17] = target: Nuclear receptor subfamily 1 group I member 2 (Homo sapiens) (UniProt O75469); test: ATG_PXR_TRANS: Attagene TRANS-FACTORIAL HepG2 Assay for human Pregnane X Receptor (PXR) (AID 2283008; active = hit-call score of the fitted dose curve at least 0.9, where 1 is the maximum)
Summary of the method: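 Transactivation by exogenous PXR–GAL4 fusion measured as reporter transcript induction after 24 h compound treatment of transfected human HepG2 cells. Read-out via RT-PCR and capillary electrophoresis of labelled fragments, fitted upward relative to DMSO.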

[18] = target: human Retinoic Acid Receptor gamma (RARg), RARG (gene 5916) (UniProt P13631); test: ATG_RARg_TRANS: Attagene TRANS-FACTORIAL HepG2 Assay for human Retinoic Acid Receptor gamma (RARg) (AID 2283009; active = hit-call score of the fitted dose curve at least 0.9, where 1 is the maximum)
Summary of the method: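 Gain-of-signal relative to DMSO is reported from fluorescent capillary electrophoresis of RT-PCR reporter products. These came from HepG2 cells expressing transfected RARg-GAL4 chimeras with UAS reporters, harvested 24 h after dosing.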

[19] = target: human Retinoic Acid Receptor beta (RARb), RARB (gene 5915) (UniProt P10826); test: ATG_RARb_TRANS: Attagene TRANS-FACTORIAL HepG2 Assay for human Retinoic Acid Receptor beta (AID 2283004; active = hit-call score of the fitted dose curve at least 0.9, where 1 is the maximum)
Summary of the method: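 Fluorescent capillary-electrophoresis detection of GAL4-UAS reporter mRNA defines the endpoint, with induction over DMSO-treated wells scored as activity. Transiently transfected human hepatoma HepG2 cells expressing exogenous NR–Gal4 proteins are exposed to test chemicals for 24 h.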

[20] = target: Retinoic acid receptor alpha (Homo sapiens) (UniProt P10276); test: ATG_RARa_TRANS: Attagene TRANS-FACTORIAL HepG2 Assay for human Retinoic Acid Receptor alpha (RARa) (AID 2283005; active = hit-call score of the fitted dose curve at least 0.9, where 1 is the maximum)
Summary of the method: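 Reporter transcripts, measured by RT-PCR with fluorescent labeling and capillary electrophoresis after 24 h dosing, reflect activity of an exogenous human RARa–GAL4 fusion in transiently transfected HepG2. Fitted for increase relative to DMSO.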

Measured: AC50

Chain of Cellular tumor antigen p53 (Homo sapiens) (P04637 whole entry, looked up): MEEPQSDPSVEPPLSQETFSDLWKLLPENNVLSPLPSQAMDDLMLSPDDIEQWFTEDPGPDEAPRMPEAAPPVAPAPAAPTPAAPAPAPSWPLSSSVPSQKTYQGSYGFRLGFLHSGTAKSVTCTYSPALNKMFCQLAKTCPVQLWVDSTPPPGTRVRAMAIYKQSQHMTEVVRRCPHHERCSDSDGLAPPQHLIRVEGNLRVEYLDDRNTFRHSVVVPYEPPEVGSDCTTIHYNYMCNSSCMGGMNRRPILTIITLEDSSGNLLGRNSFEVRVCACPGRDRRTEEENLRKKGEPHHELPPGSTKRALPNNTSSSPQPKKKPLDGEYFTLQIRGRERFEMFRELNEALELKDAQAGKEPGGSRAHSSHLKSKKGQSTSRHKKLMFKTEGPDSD
Chain of Nuclear receptor subfamily 1 group I member 2 (Homo sapiens) (O75469 whole entry, looked up, the tested form may be a part): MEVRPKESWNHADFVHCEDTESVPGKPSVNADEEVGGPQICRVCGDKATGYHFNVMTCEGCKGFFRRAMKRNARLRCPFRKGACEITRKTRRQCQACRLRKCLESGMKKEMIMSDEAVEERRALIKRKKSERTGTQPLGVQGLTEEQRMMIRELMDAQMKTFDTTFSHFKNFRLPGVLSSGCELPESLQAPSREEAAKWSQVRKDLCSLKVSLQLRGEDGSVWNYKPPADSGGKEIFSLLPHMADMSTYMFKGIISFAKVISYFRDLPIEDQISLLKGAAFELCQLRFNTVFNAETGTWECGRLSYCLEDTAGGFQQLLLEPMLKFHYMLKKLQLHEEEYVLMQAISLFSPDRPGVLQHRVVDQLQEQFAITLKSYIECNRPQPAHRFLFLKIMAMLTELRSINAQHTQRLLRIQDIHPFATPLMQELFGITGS
Chain of human Retinoic Acid Receptor gamma (RARg), RARG (gene 5916) (P13631 whole entry, looked up, the tested form may be a part): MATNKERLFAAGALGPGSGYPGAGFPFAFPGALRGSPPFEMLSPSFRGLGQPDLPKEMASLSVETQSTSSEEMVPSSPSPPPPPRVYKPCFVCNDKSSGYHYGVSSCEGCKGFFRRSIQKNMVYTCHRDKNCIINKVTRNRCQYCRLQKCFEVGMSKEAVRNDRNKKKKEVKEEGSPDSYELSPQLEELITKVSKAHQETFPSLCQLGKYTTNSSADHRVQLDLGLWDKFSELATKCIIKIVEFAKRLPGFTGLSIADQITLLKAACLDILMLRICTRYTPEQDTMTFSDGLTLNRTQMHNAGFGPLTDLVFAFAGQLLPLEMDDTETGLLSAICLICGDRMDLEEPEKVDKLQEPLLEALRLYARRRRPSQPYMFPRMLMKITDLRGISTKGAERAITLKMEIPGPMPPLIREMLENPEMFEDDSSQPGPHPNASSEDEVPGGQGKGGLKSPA
Chain of human Peroxisome Proliferator-activated Receptor alpha (PPARa), PPARA (gene 5465) (Q07869 whole entry, looked up, the tested form may be a part): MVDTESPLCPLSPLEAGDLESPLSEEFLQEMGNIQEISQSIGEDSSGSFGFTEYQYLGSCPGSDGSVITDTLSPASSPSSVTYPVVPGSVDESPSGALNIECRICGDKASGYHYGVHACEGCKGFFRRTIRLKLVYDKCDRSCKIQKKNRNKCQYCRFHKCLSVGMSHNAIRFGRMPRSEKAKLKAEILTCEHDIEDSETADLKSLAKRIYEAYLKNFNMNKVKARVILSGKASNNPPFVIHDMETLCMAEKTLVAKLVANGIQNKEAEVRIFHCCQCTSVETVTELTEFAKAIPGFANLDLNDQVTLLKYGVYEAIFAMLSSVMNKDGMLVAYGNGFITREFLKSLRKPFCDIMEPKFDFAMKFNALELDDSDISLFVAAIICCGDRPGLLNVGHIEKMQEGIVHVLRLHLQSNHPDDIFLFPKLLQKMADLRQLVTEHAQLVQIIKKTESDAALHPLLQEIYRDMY
Chain of Retinoic acid receptor alpha (Homo sapiens) (P10276 whole entry, looked up, the tested form may be a part): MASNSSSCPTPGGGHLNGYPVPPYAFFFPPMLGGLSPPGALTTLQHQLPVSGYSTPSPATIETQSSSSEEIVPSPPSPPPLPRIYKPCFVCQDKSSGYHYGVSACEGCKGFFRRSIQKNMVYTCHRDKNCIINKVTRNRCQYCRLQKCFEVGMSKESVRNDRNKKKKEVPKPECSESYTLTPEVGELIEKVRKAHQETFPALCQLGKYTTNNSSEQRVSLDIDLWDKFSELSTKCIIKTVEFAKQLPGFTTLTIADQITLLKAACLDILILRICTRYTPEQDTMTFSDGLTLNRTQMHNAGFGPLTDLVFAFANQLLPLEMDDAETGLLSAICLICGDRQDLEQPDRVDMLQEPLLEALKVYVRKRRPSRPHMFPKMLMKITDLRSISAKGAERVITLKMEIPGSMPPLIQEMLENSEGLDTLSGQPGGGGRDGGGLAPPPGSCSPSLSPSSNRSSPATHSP
Chain of human Peroxisome Proliferator-activated Receptor delta (PPARd), PPARD (gene 5467) (Q03181 whole entry, looked up): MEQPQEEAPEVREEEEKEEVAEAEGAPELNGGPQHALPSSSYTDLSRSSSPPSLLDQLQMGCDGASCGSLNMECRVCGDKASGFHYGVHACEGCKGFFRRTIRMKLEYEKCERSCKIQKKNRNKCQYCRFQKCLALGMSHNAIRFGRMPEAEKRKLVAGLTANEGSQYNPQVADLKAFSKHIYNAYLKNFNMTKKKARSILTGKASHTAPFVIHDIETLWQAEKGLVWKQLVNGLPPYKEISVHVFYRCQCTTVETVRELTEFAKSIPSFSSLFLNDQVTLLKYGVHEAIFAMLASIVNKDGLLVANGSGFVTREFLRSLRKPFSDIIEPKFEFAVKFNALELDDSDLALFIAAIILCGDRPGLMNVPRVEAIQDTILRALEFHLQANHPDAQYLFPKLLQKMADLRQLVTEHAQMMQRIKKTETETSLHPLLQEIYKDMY
Chain of Myc proto-oncogene protein (Homo sapiens) (P01106 whole entry, looked up): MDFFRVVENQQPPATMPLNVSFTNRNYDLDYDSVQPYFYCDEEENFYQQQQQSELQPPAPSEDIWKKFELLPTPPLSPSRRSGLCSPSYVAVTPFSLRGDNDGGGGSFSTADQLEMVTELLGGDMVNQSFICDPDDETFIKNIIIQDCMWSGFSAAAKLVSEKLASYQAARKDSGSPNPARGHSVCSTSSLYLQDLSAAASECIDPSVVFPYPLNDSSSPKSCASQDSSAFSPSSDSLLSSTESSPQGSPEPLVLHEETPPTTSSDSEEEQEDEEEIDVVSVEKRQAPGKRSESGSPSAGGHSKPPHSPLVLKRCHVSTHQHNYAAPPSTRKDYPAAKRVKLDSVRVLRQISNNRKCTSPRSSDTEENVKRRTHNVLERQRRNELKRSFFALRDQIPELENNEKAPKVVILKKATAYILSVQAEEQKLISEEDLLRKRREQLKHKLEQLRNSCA
Chain of Nuclear respiratory factor 1 (Homo sapiens) (Q16656 whole entry, looked up): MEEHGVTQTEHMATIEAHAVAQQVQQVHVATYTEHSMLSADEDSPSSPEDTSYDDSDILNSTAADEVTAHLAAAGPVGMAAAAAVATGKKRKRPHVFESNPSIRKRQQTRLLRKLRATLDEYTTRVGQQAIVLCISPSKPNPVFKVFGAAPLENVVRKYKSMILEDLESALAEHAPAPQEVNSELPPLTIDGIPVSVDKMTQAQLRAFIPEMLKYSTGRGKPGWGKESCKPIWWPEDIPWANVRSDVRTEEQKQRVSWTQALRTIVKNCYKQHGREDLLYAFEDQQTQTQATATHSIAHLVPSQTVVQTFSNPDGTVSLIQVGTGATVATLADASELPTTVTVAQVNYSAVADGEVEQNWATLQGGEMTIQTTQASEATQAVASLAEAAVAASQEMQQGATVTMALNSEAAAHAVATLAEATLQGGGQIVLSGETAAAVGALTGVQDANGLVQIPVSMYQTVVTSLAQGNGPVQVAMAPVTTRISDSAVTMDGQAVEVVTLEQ
Chain of Peroxisome proliferator-activated receptor gamma (Homo sapiens) (P37231 whole entry, looked up): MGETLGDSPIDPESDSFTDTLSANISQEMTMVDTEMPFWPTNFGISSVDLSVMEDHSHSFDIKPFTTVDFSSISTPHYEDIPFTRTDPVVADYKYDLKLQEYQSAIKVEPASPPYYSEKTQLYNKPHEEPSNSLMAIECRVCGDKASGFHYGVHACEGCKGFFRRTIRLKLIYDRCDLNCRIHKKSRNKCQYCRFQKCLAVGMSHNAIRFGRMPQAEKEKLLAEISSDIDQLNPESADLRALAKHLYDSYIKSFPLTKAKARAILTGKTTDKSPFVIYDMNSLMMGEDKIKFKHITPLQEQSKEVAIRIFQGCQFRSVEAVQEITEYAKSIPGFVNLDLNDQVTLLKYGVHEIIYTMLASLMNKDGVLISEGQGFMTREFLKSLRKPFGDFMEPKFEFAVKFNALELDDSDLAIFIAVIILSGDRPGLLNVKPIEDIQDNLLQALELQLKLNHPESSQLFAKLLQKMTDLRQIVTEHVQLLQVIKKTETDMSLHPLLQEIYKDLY
Chain of human Retinoic Acid Receptor beta (RARb), RARB (gene 5915) (P10826 whole entry, looked up, the tested form may be a part): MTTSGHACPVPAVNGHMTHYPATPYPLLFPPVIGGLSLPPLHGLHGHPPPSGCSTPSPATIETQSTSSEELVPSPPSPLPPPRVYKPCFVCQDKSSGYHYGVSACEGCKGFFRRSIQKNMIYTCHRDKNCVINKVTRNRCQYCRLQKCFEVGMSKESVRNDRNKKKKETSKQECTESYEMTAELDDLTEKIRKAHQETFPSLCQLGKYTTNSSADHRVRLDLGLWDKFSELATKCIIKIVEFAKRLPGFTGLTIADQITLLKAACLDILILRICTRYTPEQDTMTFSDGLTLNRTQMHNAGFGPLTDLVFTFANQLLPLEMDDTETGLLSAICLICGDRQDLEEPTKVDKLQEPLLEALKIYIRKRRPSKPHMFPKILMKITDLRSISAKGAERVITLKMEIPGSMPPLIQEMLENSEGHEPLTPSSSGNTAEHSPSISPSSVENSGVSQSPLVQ

OCC(F)(F)C(F)(F)C(F)(F)CO
not listed: [16] | [17] | [18] | [19] | [20]
inactive: all other assays above

O=C(O)C(F)(F)OC(F)(F)C(F)(F)OC(F)(F)C(F)(F)OC(F)(F)F
active: [5] 37.8 µM | [12] 15.4 µM | [16] 17.9 µM
not listed: [19] | [20]
inactive: all other assays above

NCC(F)(F)C(F)(F)C(F)(F)C(F)(F)C(F)(F)C(F)(F)C(F)(F)C(F)(F)F
not listed: [13]
inactive: all other assays above

CCN(CC)c1ccc(N=Nc2ccccc2)cc1
active: [1] 35.4 µM | [5] 3.86 µM | [9] 20 µM | [10] 20 µM | [11] 13 µM | [15] 12 µM | [16] 4.67 µM | [17] 4.22 µM
not listed: [19] | [20]
inactive: all other assays above

OCC(F)(F)C(F)(F)C(F)(F)C(F)(F)C(F)(F)C(F)(F)C(F)(F)C(F)(F)CO
inactive: [1] | [2] | [3] | [4] | [5] | [6] | [7] | [8] | [9] | [10] | [11] | [13] | [14] | [16]
active: [9] 7.66 µM | [11] 38 µM | [15] 30 µM and 44.6 µM | [17] 14.4 µM

C=C(C)C(=O)OCC(F)(F)C(F)(F)C(F)(F)C(F)F
not listed: [18] | [19]
inactive: all other assays above

FC(F)(F)C(F)(F)C(F)(F)C(F)(F)C(F)(F)C(F)(F)C(F)(F)CCI
active: [5] 30.6 µM
not listed: [16] | [18] | [19] | [20]
inactive: all other assays above

NC(=O)C(F)(F)C(F)(F)C(F)(F)C(F)(F)C(N)=O
not listed: [18] | [19] | [20]
inactive: all other assays above

CO[Si](C)(CCC(F)(F)C(F)(F)C(F)(F)C(F)(F)C(F)(F)C(F)(F)F)OC
not listed: [19] | [20]
inactive: all other assays above

C=CC(=O)OCCC(F)(F)C(F)(F)C(F)(F)C(F)(F)F
active: [5] 98.8 µM | [8] 22.2 µM and 26.3 µM | [10] 16.6 µM and 15.6 µM | [15] 30 µM and 32.6 µM
not listed: [18] | [19] | [20]
inactive: all other assays above

CN(C(=O)C(F)(F)C(F)(F)C(F)(F)F)[Si](C)(C)C
not listed: [18] | [19]
inactive: all other assays above

O=C(Cl)C(F)(F)C(F)(F)C(F)(F)C(F)(F)C(F)(F)C(F)(F)C(F)(F)F
active: [5] 49 µM | [12] 10.8 µM | [16] 55.1 µM
not listed: [19] | [20]
inactive: all other assays above

O=S(=O)(Cl)C(F)(F)C(F)(F)C(F)(F)C(F)(F)C(F)(F)C(F)(F)C(F)(F)C(F)(F)F
active: [5] 70.3 µM | [9] 45.8 µM and 47.4 µM | [16] 34.9 µM
inactive: all other assays above
